Data: the supplement of paper PMC9694430

Key:
Assay in all cases: thermal shift delta Tm vs DMSO control; higher = stronger stabilization (binding)
Conditions in all cases: 12.5 µM; protein concentration 2 µM
LOC_OS04G57630-cb004 = test system: LOC_OS04G57630-cb004
In short: (§1)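 Rice kinase domain constructs were expressed in E. coli, purified, and tested by differential scanning fluorimetry with compound added in DMSO. Each well of a 96-well plate held 19.5 μl of 2 μM kinase in 100 mM potassium phosphate pH 7.5, 150 mM NaCl, 10% glycerol and 5 × SYPRO Orange, and fluorescence was read from 25°C to 95°C at 0.05°C/s. The melting temperature shift is the mean of triplicates, taken against protein with DMSO alone after Boltzmann fitting.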

LOC_OS05G07850-cb002 = test system: LOC_OS05G07850-cb002
In short: as §1

LOC_OS05G16824-cb004 = test system: LOC_OS05G16824-cb004
In short: as §1

LOC_OS05G28520-cb001 = test system: LOC_OS05G28520-cb001
In short: as §1

LOC_OS05G30820-cb001 = test system: LOC_OS05G30820-cb001
In short: as §1

LOC_OS05G43570-cb004 = test system: LOC_OS05G43570-cb004
In short: as §1

LOC_OS06G16330-cb003 = test system: LOC_OS06G16330-cb003
LOC_OS06G16330-cb003, sequence (as listed by the source): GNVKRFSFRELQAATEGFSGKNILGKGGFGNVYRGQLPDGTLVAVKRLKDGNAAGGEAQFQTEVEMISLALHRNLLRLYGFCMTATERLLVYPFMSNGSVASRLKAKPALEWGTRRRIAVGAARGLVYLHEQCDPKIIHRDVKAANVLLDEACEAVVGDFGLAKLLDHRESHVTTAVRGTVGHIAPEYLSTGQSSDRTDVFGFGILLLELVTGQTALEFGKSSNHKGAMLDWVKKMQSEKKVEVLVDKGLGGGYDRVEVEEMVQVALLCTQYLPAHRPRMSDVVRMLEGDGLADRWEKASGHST
In short: as §1

LOC_OS06G22820-cb001 = test system: T1, LOC_OS06G22820-cb001
T1 sequence (whole entry): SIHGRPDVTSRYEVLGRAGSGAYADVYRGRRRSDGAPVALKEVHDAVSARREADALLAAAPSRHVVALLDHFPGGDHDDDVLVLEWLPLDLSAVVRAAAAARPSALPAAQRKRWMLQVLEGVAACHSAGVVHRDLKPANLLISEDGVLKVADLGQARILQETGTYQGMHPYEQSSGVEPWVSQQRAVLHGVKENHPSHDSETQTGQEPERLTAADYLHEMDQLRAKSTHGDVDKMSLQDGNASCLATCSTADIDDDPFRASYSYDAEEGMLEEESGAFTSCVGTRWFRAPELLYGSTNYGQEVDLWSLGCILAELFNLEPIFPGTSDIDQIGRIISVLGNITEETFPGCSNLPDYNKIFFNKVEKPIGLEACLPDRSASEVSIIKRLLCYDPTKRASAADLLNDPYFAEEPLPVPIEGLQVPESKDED
In short: as §1

LOC_OS07G06570-cb004 = test system: LOC_OS07G06570-cb004
In short: as §1

LOC_OS07G07230-cb001 = test system: LOC_OS07G07230-cb001
In short: as §1

SMILES	thermal shift delta Tm (LOC_OS04G57630-cb004)	thermal shift delta Tm (LOC_OS05G07850-cb002)	thermal shift delta Tm (LOC_OS05G16824-cb004)	thermal shift delta Tm (LOC_OS05G28520-cb001)	thermal shift delta Tm (LOC_OS05G30820-cb001)	thermal shift delta Tm (LOC_OS05G43570-cb004)	thermal shift delta Tm (LOC_OS06G16330-cb003)	thermal shift delta Tm (LOC_OS06G22820-cb001)	thermal shift delta Tm (LOC_OS07G06570-cb004)	thermal shift delta Tm (LOC_OS07G07230-cb001)
O=C(Nc1c[nH]nc1-c1nc2ccc(CN3CCOCC3)cc2[nH]1)NC1CC1	3.7 °C	14.2 °C	14.9 °C	0.46 °C	4.77 °C	1.2 °C	10.7 °C	0.86 °C	0.71 °C	0.15 °C
NCC(=O)Nc1ccc(-n2nc(C(F)(F)F)cc2-c2ccc3c(ccc4ccccc43)c2)cc1	-0.2 °C	1.75 °C	1.88 °C	0.25 °C	-0.08 °C	0.27 °C	0.39 °C	0.4 °C	0.5 °C	0.18 °C
Oc1c(F)cc(-c2cnccc2-c2ccc(N3CCOCC3)cc2)cc1F	0.16 °C	3.05 °C	-0.48 °C	0.43 °C	0.5 °C	0.44 °C	0.26 °C	0.6 °C	0.96 °C	0.44 °C
CCn1c(=O)c(-c2ccc(Cl)cc2Cl)cc2cnc(Nc3ccc(N4CCNCC4)c(F)c3)nc21	4.17 °C	10.6 °C	6 °C	2.8 °C	0.68 °C	0.35 °C	6.75 °C	0.87 °C	1.3 °C	4.1 °C
Cc1ccc(-n2nc(C(C)(C)C)cc2NC(=O)NCc2cc(F)ccc2Oc2ccc3c(cnn3CCO)c2)cc1 [Pexmetinib (ARRY-614)]	5.61 °C	7.46 °C	-1.5 °C	0.41 °C	0.66 °C	0.54 °C	3.89 °C	0.91 °C	0.14 °C	-0.6 °C
Cc1ccc(Nc2cc(N[C@@H]3CCCC[C@@H]3N)nnc2C(N)=O)nc1C	-0.04 °C	6.83 °C	5.76 °C	0.7 °C	1.49 °C	0.67 °C	4.95 °C	1.48 °C	1.39 °C	0.12 °C
COCCOc1ccc2c(c1)ncn2-c1ccc2cccc(N3CCC(N)CC3)c2n1	6.59 °C	16.7 °C	12.6 °C	-0.07 °C	1.5 °C	0.49 °C	7.19 °C	0.77 °C	1.03 °C	0.19 °C
COc1cc(N2CCN(C)CC2)ccc1Nc1nccc(-c2cn(C)c3cnccc23)n1	0.55 °C	11.8 °C	-3.65 °C	0.25 °C	0.38 °C	0.32 °C	5.31 °C	0.11 °C	1.53 °C	0.44 °C
COc1ccc(S(=O)(=O)N(CCO)c2ccccc2CN(C)C/C=C/c2ccc(Cl)cc2)cc1 [KN-93 Phosphate]	0.49 °C	0.97 °C	1.97 °C	0.31 °C	0.17 °C	0.27 °C	-0.14 °C	0.35 °C	1.18 °C	0.21 °C
Cc1ccc(S(=O)(=O)/C=C/C#N)cc1	2.48 °C	7.56 °C	-14.7 °C	0.54 °C	-0.01 °C	-0.14 °C	-0.31 °C	0.01 °C	1.13 °C	-0.21 °C
CN(C)Cc1cccc(N/C(=C2\C(=O)Nc3cc(C(N)=O)ccc32)c2ccccc2)c1	0.27 °C	5.34 °C	2.95 °C	0.22 °C	0.46 °C	0.7 °C	0.53 °C	0.79 °C	1.03 °C	0.16 °C
COc1cc(N2CCC(N3CCN(C)CC3)CC2)ccc1Nc1ncnc(Nc2ccccc2S(=O)(=O)C(C)C)n1	-0.16 °C	9.97 °C	-1.84 °C	0.49 °C	0.53 °C	0.45 °C	2.65 °C	0.91 °C	1.77 °C	0.45 °C
COc1c(C)c(C(=O)c2ccc(N)c(C(=O)O)c2)n2ccccc12	0.19 °C	0.78 °C	-2.73 °C	0.86 °C	0.51 °C	0.58 °C	-0.18 °C	0.47 °C	1.2 °C	0.36 °C
C[C@@H]1COCCN1c1cc(=O)n2c(n1)N(Cc1cncc(Cl)c1)[C@H](C(F)(F)F)CC2	0.52 °C	-0.08 °C	-0.52 °C	1.37 °C	0.35 °C	0.36 °C	-0.04 °C	0.75 °C	1.02 °C	-0.12 °C
Cc1cc(Nc2cc(N3CCN(C)CC3)nc(Sc3ccc(NC(=O)C4CC4)cc3)n2)n[nH]1 [Tozasertib (VX-680, MK-0457)]	5.53 °C	8.32 °C	15.4 °C	2.06 °C	0.66 °C	0.98 °C	5.98 °C	0.83 °C	0.91 °C	0.6 °C
Cc1ncc(-c2ccnc(Nc3ccc(S(C)(=O)=O)cc3)n2)n1C(C)C	1.43 °C	11.2 °C	6.1 °C	0.35 °C	1.14 °C	0.74 °C	5.53 °C	1.02 °C	0.69 °C	0.17 °C
CCn1nc(C2CCN(C(=O)CCO)CC2)nc1-c1cnc(N)c(-c2nnc(C(C)(C)C)o2)n1	0.47 °C	8.76 °C	1.95 °C	0.66 °C	0.58 °C	0.43 °C	5.59 °C	0.93 °C	0.86 °C	0.4 °C
CC(C)n1nc(-c2ccc3oc(N)nc3c2)c2c(N)ncnc21	0.37 °C	7.34 °C	-0.35 °C	0.63 °C	0.45 °C	0.24 °C	2.84 °C	0.75 °C	1.22 °C	0.29 °C
CCCCOc1c(C(=O)c2c(F)cc(C)cc2F)c[nH]c2nncc1-2	0.1 °C	5.8 °C	-1.11 °C	-0.07 °C	0.47 °C	0.9 °C	0.88 °C	1.75 °C	0.61 °C	-0.1 °C
COc1cc(F)c(F)c(Nc2ccc(I)cc2F)c1NS(=O)(=O)C1(C[C@H](O)CO)CC1 [Refametinib (RDEA119, Bay 86-9766)]	0.29 °C	0.16 °C	-0.08 °C	1.02 °C	0.34 °C	0.4 °C	0.11 °C	1.27 °C	0.72 °C	0.01 °C
CO[C@H]1C[C@@H]2CC[C@@H](C)[C@@](O)(O2)C(=O)C(=O)N2CCCC[C@H]2C(=O)O[C@H]([C@H](C)C[C@@H]2CC[C@@H](OC(=O)C(C)(CO)CO)[C@H](OC)C2)CC(=O)[C@H](C)/C=C(\C)[C@@H](O)[C@@H](OC)C(=O)[C@H](C)C[C@H](C)/C=C/C=C/C=C/1C	-0.25 °C	0.18 °C	-4.25 °C	0.46 °C	0.38 °C	0.24 °C	-0.27 °C	0.76 °C	0.91 °C	0.12 °C
